Data published in PubChem BioAssay AID488975 (Johns Hopkins Ion Channel Center, 2010).
The whole screen tested about 310,000 compounds, of which about 2,600 (0.84%) were called active.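 The calls were made as follows: active = B-score over 3 SD under the library average, and starting fluorescence ratio not unusually high; inactive = the rest.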 For the sample, actives were picked, then their nearest neighbours and some compounds at random.

These compounds were tested against High affinity choline transporter 1 (Homo sapiens) (UniProt Q9GZV3) (assay: inhibits the human high affinity choline transporter (AID 488975;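 as to B-score: choline stimulus applied at its EC90 after an EC20 pre-addition; B-score computed on integrated fluorescence ratio after choline addition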)). Details: CHT-expressing cells, membrane potential dye, choline response, at 10 µM; hits give low values.
High affinity choline transporter 1 (Homo sapiens), sequence (Q9GZV3 whole entry, looked up): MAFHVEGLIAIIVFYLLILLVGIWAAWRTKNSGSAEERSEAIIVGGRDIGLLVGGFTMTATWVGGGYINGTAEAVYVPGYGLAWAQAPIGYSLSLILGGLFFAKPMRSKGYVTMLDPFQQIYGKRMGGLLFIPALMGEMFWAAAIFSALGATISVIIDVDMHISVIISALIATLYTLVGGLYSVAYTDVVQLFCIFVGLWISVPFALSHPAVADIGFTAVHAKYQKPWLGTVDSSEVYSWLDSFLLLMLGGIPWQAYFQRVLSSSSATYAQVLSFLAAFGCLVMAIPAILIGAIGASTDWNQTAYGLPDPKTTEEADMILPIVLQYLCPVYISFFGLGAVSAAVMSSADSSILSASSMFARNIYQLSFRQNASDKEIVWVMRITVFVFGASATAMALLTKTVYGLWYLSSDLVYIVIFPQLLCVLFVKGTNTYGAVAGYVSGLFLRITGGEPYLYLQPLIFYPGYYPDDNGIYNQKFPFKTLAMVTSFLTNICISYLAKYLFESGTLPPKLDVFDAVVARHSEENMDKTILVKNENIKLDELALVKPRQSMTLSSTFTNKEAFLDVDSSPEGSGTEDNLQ

Row | Compound | B-score
1 | COC(=O)C1=C(c2cc3ccccc3s2)C[C@@H]2CC[C@H]1N2C(=O)NC(C)C | inactive
2 | COc1ccc(CNCCc2c[nH]c3ccccc23)cc1OC | inactive
3 | COc1ccc(N2C(=O)/C(=C/c3ccco3)C(=O)NC2=S)cc1 | inactive
4 | COC(=O)C1=C(c2ccccc2)C[C@@H]2CC[C@H]1N2C(=O)NCc1ccco1 | inactive
5 | O=C(N/N=C/c1c(O)n(C2CC2)c(=S)[nH]c1=O)c1ccccc1 | inactive
6 | C[N+]1(C)CCOC(O)(c2ccc(-c3ccc(C4(O)C[N+](C)(C)CCO4)cc3)cc2)C1 (stereo not given) | -5.22 (active)
7 | O=C(NCC(c1cccnc1)N1CCN(c2ccccc2)CC1)Oc1ccccc1 (stereo not given) | inactive
8 | Cc1nc2ccccn2c1P(=S)(N1CCCCC1)N1CCCCC1 | -6.55 (active)
9 | COC(=O)C1=C(c2cc3ccccc3s2)C[C@@H]2CC[C@H]1N2C(=O)NCc1cccc2ccccc12 | inactive
10 | COc1ccc2c(c1)[C@]13CCCCC1C(C2)N(C)CC3 (stereo not given in full) | inactive
11 | CC[C@H]1CC2CN3CCc4c([nH]c5ccccc45)C(C(=O)OC)(C2)C13 (stereo not given in full) | inactive
12 | C=CCN1C(=O)NC(=O)/C(=C/c2ccc(OCC(=O)Nc3ccc(C)cc3)cc2)C1=O | inactive
13 | COC(=O)C(c1ccccc1)N1CCCCCC1 (stereo not given) | inactive
14 | COc1ccccc1N1CCN(C(CNC(=O)Oc2ccccc2)c2cccnc2)CC1 (stereo not given) | -6.58 (active)
15 | C/C(=N/O)c1ccc2ccc3ccccc3c2c1 | inactive
